Test results taken from PubChem BioAssay.
Calls of active or inactive are those of the source. Unless noted, the rule behind the calls is not given here.

Legend:
[1] = test system: Wnt5a (protein binding on small-molecule microarray); assay: small molecules binding Wnt5a protein – biophysical, small-molecule microarray, 635/667 nm fluorescence, primary screen (AID 1142); settings: 635 nm fluorescence, higher = more signal;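 note: fluorescence read at 667 nm with signal to noise per printed feature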
[2] = ATP-based viability of Huh7 replicon cells – cell-based, CellTiter-Glo luminescence, basal, 48 h, cytotoxicity control for HCV replication inhibitor project, primary screen (AID 1143); settings: higher = more signal, called active from +8 up or from −8 down;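 note: Huh7 hepatoma cells carrying a hepatitis C replication reporter with no stimulus; test concentration not given here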
[3] = Pseudomonas biofilm growth suppression – PAO1 strain, BacTiter-Glo luminescence, LB-PBS, primary screen (AID 1144); settings: P. aeruginosa PAO1 biofilm, 12 h, higher = more signal
[4] = basal CRE-LacZ reporter activity in PC12 – cell-based, unstimulated, primary screen (AID 1145); settings: no forskolin, luminescence, 4.5 h, higher = more signal, called active from +8 up or from −8 down
[5] = forskolin-driven CRE-LacZ activity in PC12 – cell-based, CRE-LacZ reporter, forskolin-stimulated, primary screen (AID 1146); settings: luminescence, 4.5 h, higher = more signal, called active from +8 up or from −8 down;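 note: PC12 cells with 6xCRE LacZ reporter stimulated by forskolin 10 µM; beta-galactosidase reporter signal reflecting CREB driven transcription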
[6] = molecular target: Streptavidin (Streptomyces avidinii) (UniProt P22629); assay: compounds binding control protein streptavidin – biophysical, small-molecule microarray, 635/667 nm fluorescence, artefact control for SMM compound annotation, primary screen (AID 1147); settings: higher = more signal;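 note: signal reflects streptavidin binding to arrayed compounds as a control protein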
Chain of Streptavidin (Streptomyces avidinii) (P22629 whole entry, looked up): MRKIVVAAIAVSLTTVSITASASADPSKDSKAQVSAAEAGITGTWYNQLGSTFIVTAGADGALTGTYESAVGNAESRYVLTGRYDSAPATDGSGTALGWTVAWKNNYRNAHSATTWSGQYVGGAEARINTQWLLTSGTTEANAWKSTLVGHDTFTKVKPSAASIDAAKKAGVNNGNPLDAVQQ

[7] = probe aInhba binding on compound microarray – biochemical, small-molecule microarray, 635/667 nm fluorescence, primary screen (AID 1148); settings: higher = more signal;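 note: score merges 667nm spot fluorescence with signal-to-noise for antibody binding to printed compounds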
Torsin-1A (Homo sapiens) [8] = molecular target: Torsin-1A (Homo sapiens) (UniProt O14656); assay: TOR1A wild-type binding on microarray – cell lysate, small-molecule microarray, lysate, 635/667 nm, primary screen (AID 1149); settings: COS7 hTOR1A-WT lysate, 635 nm fluorescence, higher = more signal
Chain of Torsin-1A (Homo sapiens) (O14656 whole entry, looked up): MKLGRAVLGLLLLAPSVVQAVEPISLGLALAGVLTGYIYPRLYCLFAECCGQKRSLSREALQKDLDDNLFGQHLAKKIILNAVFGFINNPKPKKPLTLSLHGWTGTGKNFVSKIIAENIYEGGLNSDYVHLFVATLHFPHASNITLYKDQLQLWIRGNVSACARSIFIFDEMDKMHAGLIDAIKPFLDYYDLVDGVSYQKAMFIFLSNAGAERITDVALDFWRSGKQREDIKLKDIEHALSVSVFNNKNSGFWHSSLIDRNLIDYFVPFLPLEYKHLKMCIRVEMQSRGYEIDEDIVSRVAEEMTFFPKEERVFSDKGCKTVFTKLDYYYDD

Torsin-1A (Homo sapiens) [9] = molecular target: Torsin-1A (Homo sapiens) (UniProt O14656); assay: torsin A mutant lysate binding on microarrays – cell lysate, small-molecule microarray, COS7 lysate, 635/667 nm fluorescence, primary screen (AID 1150); settings: COS7 hTOR1A mutant lysate, 635 nm fluorescence, higher = more signal;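 note: score pools 667 nm emission and signal to noise measuring lysate protein binding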
[10] = test system: Sonic hedgehog protein (Shh); assay: Sonic hedgehog microarray binding compounds – biochemical, small-molecule microarray, 635/667 nm fluorescence, primary screen (AID 1151); settings: 635 nm fluorescence, higher = more signal;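 note: Shh protein binding to compounds spotted on small-molecule microarray slides; score combines spot fluorescence intensity with signal-to-noise across triplicate slides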

| SMILES | composite z-score [1] | z-score [2] | z-score [3] | z-score [4] | z-score [5] | composite z-score [6] | composite z-score [7] | composite z-score (Torsin-1A (Homo sapiens) [8]) | composite z-score (Torsin-1A (Homo sapiens) [9]) | composite z-score [10] |
| --- | --- | --- | --- | --- | --- | --- | --- | --- | --- | --- |
| COC(=O)C(CC#Cc1ccc2c(c1)[C@]1(C(=O)N2)[C@H](c2ccccc2OCCO)N2[C@H](c3ccccc3)[C@H](c3ccccc3)OC(=O)[C@H]2[C@@H]1C(=O)N1CCN(c2ncccn2)CC1)C(=O)OC | 0.253 | -4.92 (inactive) | -0.321 (inactive) | -0.375 (inactive) | 2.68 (inactive) | 1.06 | -0.0695 | 1.03 | 0.498 | 1.11 |
| COCCOC(=O)N1C(=O)[C@@]2(c3cc(C#CC4=CCCCC4)ccc31)[C@H](C(=O)N1CCCCCCC1)[C@H]1C(=O)O[C@H](c3ccccc3)[C@H](c3ccccc3)N1[C@@H]2c1ccccc1OCCO | 0.393 | -5.21 (inactive) | -1.33 (inactive) | -1.7 (inactive) | -1.11 (inactive) | 1.04 | 0.806 | 0.801 | 0.824 | 1.62 |
| CC(C)N1CC=CC23O[C@@H]4/C=C\CCCOC(=O)C4[C@H]2C(=O)N(C(C)CO)[C@@H]3C1=O (stereo not given in full) | -0.603 | 0.282 (inactive) | -2.11 (inactive) | -1.58 (inactive) | -0.869 (inactive) | -0.938 | -0.176 | -2.23 | -0.913 | -0.413 |
| COc1cc2c(cc1O)C(C)N(Cc1sc3ccccc3c1Cl)CC2 (stereo not given) | -0.434 | -0.693 (inactive) | -0.432 (inactive) | -0.258 (inactive) | -0.487 (inactive) | 0.105 | 0.0021 | -1.22 | -1.28 | -0.985 |
| CCOC(=O)C[C@H]1[C@H](OC(=O)c2ccc(-c3ccccc3)cc2)[C@@H](NC(=O)c2ccc(-c3ccccc3)cc2)c2cc(OCCCO)ccc2N1C(=O)c1ccccc1 | 0.131 | -0.212 (inactive) | -0.00979 (inactive) | -0.724 (inactive) | 0.659 (inactive) | 0.763 | 0.108 | 0.134 | 0.987 | 0.921 |
| C=C[C@@H](CO)NS(=O)(=O)c1ccc(Br)cc1 | 0.236 | -2.14 (inactive) | -1.74 (inactive) | 1.54 (inactive) | -0.52 (inactive) | -0.232 | -0.154 | -0.0176 | -0.354 | -0.317 |
| CCOC(=O)C[C@H]1[C@H](OC(=O)c2ccc(-c3ccccc3)cc2)[C@@H](NC(=O)C2CCCCC2)c2cc(OCCCO)ccc2N1C(=O)Cc1ccc(OC)cc1 | -0.12 | -0.137 (inactive) | -0.105 (inactive) | -0.155 (inactive) | -0.185 (inactive) | 0.226 | -0.0259 | 0.061 | 0.391 | 0.106 |
| CCCNC(=O)[C@@]1(Sc2ccc(C)cc2)CC(=O)N(Cc2cc(C(F)(F)F)cc(C(F)(F)F)c2)[C@@H]1c1ccc(CO)cc1 | -0.139 | -4.41 (inactive) | 0.503 (inactive) | -0.554 (inactive) | 0.448 (inactive) | -1.08 | -0.0963 | -0.11 | -0.155 | -0.0508 |
| CC(C)C(=C=CC[C@H](O)c1cccc(OCCO)c1)C[C@H](O)c1ccccn1 | -0.103 | -0.667 (inactive) | -1.06 (inactive) | 2.25 (inactive) | 0.42 (inactive) | -0.502 | -0.0986 | -0.256 | 0.0951 | 1.45 |
| [N-]=[N+]=NCc1ccccc1C[C@@]1(C(=O)NCCN2CCOCC2)N=C(c2ccc(OCCCO)cc2)O[C@@H]1c1ccccc1 | 0.366 | -3.38 (inactive) | 0.505 (inactive) | 2.72 (inactive) | 0.847 (inactive) | 1.11 | 0.302 | 0.271 | 0.57 | 0.34 |
| COCCOC(=O)N1C(=O)[C@@]2(c3cc(C#CCNC(N)=O)ccc31)[C@H](c1ccc(O)cc1)N1[C@H](c3ccccc3)[C@H](c3ccccc3)OC(=O)[C@H]1[C@@H]2C(=O)N1CCc2cc(OC)c(OC)cc2C1 | 0.0981 | -0.483 (inactive) | 0.389 (inactive) | -0.0515 (inactive) | -0.379 (inactive) | 0.468 | -0.0448 | -0.0669 | 0.148 | 0.97 |
| Cc1ccc(S[C@]2(C(=O)NC(C)C)CC(=O)N(Cc3ccccc3)[C@@H]2c2ccc(CO)cc2I)cc1 | -0.114 | -1.99 (inactive) | 1.2 (inactive) | 0.0548 (inactive) | 0.0831 (inactive) | -0.864 | -0.128 | -0.782 | 0.0888 | -0.421 |
| COc1ccc([Si](C)(C)[C@@H]2[C@@H](CC(=O)N(CCO)Cc3ccccc3)O[C@]3(C(=O)N(Cc4cccc(I)c4)c4ccccc43)[C@H]2C)cc1 | 0.546 | -4.61 (inactive) | 0.191 (inactive) | 1.42 (inactive) | -1.11 (inactive) | -0.196 | -0.0405 | 0.48 | 0.443 | 1.79 |
| COCCOC(=O)N1C(=O)[C@@]2(c3cc(C#CCNC(N)=O)ccc31)[C@H](C(=O)N1CCN(c3ncccn3)CC1)[C@H]1C(=O)O[C@H](c3ccccc3)[C@H](c3ccccc3)N1[C@@H]2c1ccc(O)cc1 | -0.546 | -0.375 (inactive) | -1.09 (inactive) | 0.484 (inactive) | -0.26 (inactive) | -1.21 | -0.4 | -0.827 | -0.859 | -0.448 |
| COC(=O)[C@@]1(Cc2ccc(OC)cc2)[C@@H]2[C@@H](CC(=O)[C@H]2CC(=O)C(=O)N(C)C)CN1C(=O)c1ccccc1 | 2.06 | -3.89 (inactive) | 0.327 (inactive) | 0.39 (inactive) | 0.247 (inactive) | 1.79 | 1.83 | -0.0909 | 0.452 | 0.326 |
| COc1cccc(C)c1NC(=O)O[C@H]1[C@H](OC(=O)Nc2ccc3c(c2)OCO3)[C@H](OC(=O)Nc2ccc3c(c2)OCO3)[C@@H](OC)O[C@@H]1CO | 0.469 | -2.59 (inactive) | 1.05 (inactive) | 0.558 (inactive) | -1.04 (inactive) | 1.2 | 0.226 | -0.148 | 0.533 | 2.02 |
| CCCCCCCCCCC(O)C1C=CC2C(=O)N(C)C(=O)C2N1Nc1ccccc1 (stereo not given) | -0.56 | -0.776 (inactive) | 0.178 (inactive) | 0.819 (inactive) | 0.848 (inactive) | -0.925 | -0.474 | -0.0378 | 0.213 | -1.5 |
| COCCOC(=O)N1C(=O)[C@@]2(c3cc(C#CCNC(N)=O)ccc31)[C@H](C(N)=O)[C@H]1C(=O)O[C@H](c3ccccc3)[C@H](c3ccccc3)N1[C@@H]2c1ccc(O)cc1 | 0.159 | 0.29 (inactive) | -0.204 (inactive) | 0.619 (inactive) | -0.713 (inactive) | -0.0811 | 0.296 | 0.572 | -0.0113 | 0.0133 |
| COC(=O)[C@@]1(Cc2ccccc2)[C@H]2c3cc(C(=O)N(C)C)n(CCF)c3C[C@H]2CN1C(=O)c1ccccc1 | 0.633 | -0.717 (inactive) | -0.247 (inactive) | 0.387 (inactive) | 0.218 (inactive) | 1.74 | 0.333 | -0.0224 | 1.16 | -0.187 |
| CCCCC(=C=CC[C@@H](O)c1ccc(OCCO)cc1)CCO | -0.032 | -1.75 (inactive) | 0.234 (inactive) | 7.73 (inactive) | -0.882 (inactive) | -0.217 | 0.0342 | 0.112 | 0.654 | 0.98 |
| CCOC(=O)C1=CCC(c2ccncc2)N(S(=O)(=O)c2ccc(C)cc2)C1 (stereo not given) | 0.637 | -4.28 (inactive) | -0.83 (inactive) | 0.546 (inactive) | 0.882 (inactive) | 3.08 | 0.121 | 0.344 | 1.12 | 0.245 |
| CCOC(=O)C1=CC[C@@H](c2ccccc2)N(S(=O)(=O)c2ccc(C)cc2)[C@@H]1C#N | 0.0432 | -2.54 (inactive) | -0.232 (inactive) | -0.266 (inactive) | 40.6 (active) | 0.814 | -0.128 | 0.0512 | 0.291 | -0.0766 |
| CCOC(=O)C[C@H]1[C@H](OC(=O)c2cc3ccccc3oc2=O)[C@@H](NC(=O)Cc2ccc(OC)cc2)c2cc(OCCCO)ccc2N1C(=O)Cc1ccc(OC)cc1 | 0.0746 | -1.5 (inactive) | -0.783 (inactive) | -0.0558 (inactive) | -1.59 (inactive) | 0.55 | -0.185 | 0.332 | 0.839 | 1.27 |
| CS(=O)(=O)CCOC(=O)C1=CC(CCCO)=CC(C2CC2)N(Cc2sc3ccccc3c2Cl)C=C1C(=O)OCCS(C)(=O)=O (stereo not given) | 0.296 | -2.27 (inactive) | -0.15 (inactive) | 2.57 (inactive) | -0.655 (inactive) | 1.41 | 0.523 | 1.15 | 1.48 | 1.41 |
| O=C(NCCN1CCOCC1)[C@@H]1c2ccccc2C(=O)N(CC23CC4CC(CC(C4)C2)C3)[C@H]1c1ccc(CO)cc1 | 0.617 | -2.69 (inactive) | -0.634 (inactive) | 0.441 (inactive) | -0.0639 (inactive) | 1.12 | 0.0542 | 0.51 | 1.47 | 0.506 |
| C[C@H]1C2[C@H](Cc3ccccc3)NC(=O)[C@]23C(=O)N[C@@H](Cc2ccccc2)C(=O)N2CCC[C@H]2C(=O)NC/C=C/CC/C=C/C3[C@@H]2O[C@]12C (stereo not given in full) | 0.241 | -2.38 (inactive) | -0.165 (inactive) | 0.941 (inactive) | -0.688 (inactive) | -0.423 | -0.0986 | -0.0723 | 0.49 | 0.975 |
| [N-]=[N+]=NCc1ccccc1[C@H]1OC(c2ccc(OCCCO)cc2)=N[C@@]1(Cc1ccccc1N=[N+]=[N-])C(=O)N1CCOCC1 | 0.135 | -3.35 (inactive) | -0.149 (inactive) | 2.61 (inactive) | -0.529 (inactive) | 1.24 | 0.222 | 0.249 | 0.488 | -1.15 |
| C=CCNC(=O)[C@H]1[C@@H]2C(=O)O[C@@H](c3ccccc3)[C@@H](c3ccccc3)N2[C@@H](c2ccc(O)cc2)[C@]12C(=O)N(C(=O)OCCOC)c1ccc(C#Cc3ccc(OC)cc3)cc12 | 0.334 | -2.17 (inactive) | 0.649 (inactive) | -0.195 (inactive) | 1.43 (inactive) | 0.21 | 0.153 | 0.0502 | 0.651 | 1.21 |
